This passage reports inhibition results from PubChem BioAssay AID485270 (The Scripps Research Institute Molecular Screening Center, 2010).

Values joined by “and” are separate entries in the source; they are usually repeats but may differ in a detail not shown here. Equal entries are not always repeated. The whole screen tested about 330,000 compounds, of which about 5,800 (1.8%) were called active. Rule as the data show it: active = inhibition mostly above about 38% (no sharp cut-off); inactive = mostly below about 40%. The list comes from a sample in which actives are over-represented; it also holds similar structures and randomly drawn compounds. Some compounds were tested as several samples or in several runs, with calls that do not always agree.

What is called inhibition is the change of the read-out against control, counted positive when it falls.

In the assay the target is Orexin/Hypocretin receptor type 1 (Homo sapiens) (UniProt O43613). In words: blocks the human orexin 1 receptor (AID 485270).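 Also: 0% = agonist challenge alone and 100% = reference antagonist.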 To be noted: OX1R-expressing cells, FRET antagonist read-out; at 6.6 µM; stronger effect = higher value.
Orexin/Hypocretin receptor type 1 (Homo sapiens), sequence (O43613 whole entry, looked up): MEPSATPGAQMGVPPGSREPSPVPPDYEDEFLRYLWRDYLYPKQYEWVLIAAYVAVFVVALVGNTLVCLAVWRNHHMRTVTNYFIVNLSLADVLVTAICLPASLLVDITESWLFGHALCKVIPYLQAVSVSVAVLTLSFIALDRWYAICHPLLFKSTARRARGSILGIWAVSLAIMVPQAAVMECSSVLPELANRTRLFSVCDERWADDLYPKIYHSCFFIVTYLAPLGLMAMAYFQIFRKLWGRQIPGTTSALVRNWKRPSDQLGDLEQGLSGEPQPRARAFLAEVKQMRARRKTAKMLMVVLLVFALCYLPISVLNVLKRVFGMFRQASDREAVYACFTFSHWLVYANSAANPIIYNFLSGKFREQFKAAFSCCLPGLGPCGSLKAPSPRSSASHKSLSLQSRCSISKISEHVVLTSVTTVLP
With `Cc1oc2cc([N+](=O)[O-])c(O)c([N+](=O)[O-])c2c1C(=O)c1ccc(Br)cc1`, the inhibition was 67.5% (active).

For the molecule `CCN(C[C@H]1N[C@@](CC)(C(=O)OC)[C@H]2C(=O)N(Cc3ccccc3)C(=O)[C@@H]12)S(=O)(=O)c1ccc(C(F)(F)F)cc1`, the inhibition is 5.19% (inactive). As for `COc1ccc(C(=O)OCc2cc(=O)n3ccsc3n2)cc1F`, the figure is 3.7% (inactive). As for `O=C(Nc1ccccn1)C1CCN(S(=O)(=O)c2ccc3c(c2)OCCO3)CC1`, the figure is -0.64% (inactive); as for `COc1ccc(C(=O)NCC(=O)N/N=C/c2ccc([N+](=O)[O-])s2)cc1OC`, 44% (inactive); as for `COc1ccc(C2(c3ccc(OC)cc3)NC(=O)N(CC(=O)Nc3cc(C)on3)C2=O)cc1`, 14% (inactive). The figure for `COC(=O)c1sccc1NC(=O)COc1ccc(Cl)cc1` is 19.5% (inactive). In the case of `O=C(C[C@H]1C[C@H](C(=O)N2CCOCC2)[C@@]2(CCC3CCCC3)c3[nH]c4ccc(Cl)cc4c3CCN2C1=O)NCc1ccco1`, the inhibition is 14.4% (inactive). As for `COc1cc(NC(=O)Nc2ccc(C)cc2)cc([N+](=O)[O-])c1`, the figure is 45.8% (active). With `COC(=O)c1cccc(NC(=O)c2cccc(N3C(=O)CCC3=O)c2)c1`, the inhibition is 4.2% (inactive). Consider `O=C(N/N=C/c1ccc2c(c1)OCO2)C(=O)N1CCCC1`, for which the inhibition is 15% (inactive). On to `Cc1cc([N+](=O)[O-])ccc1NC1CCCC1`, for which the inhibition is 10.2% (inactive). With `CC1CN(C(=O)c2ccc([N+](=O)[O-])s2)CC(C)O1` (stereo not drawn), the inhibition was 49.6% (active). For the molecule `O=C(C1CCCN(S(=O)(=O)c2ccc([N+](=O)[O-])cc2)C1)N1CCCCC1` (stereo not drawn), the inhibition was 66.7% (active). `CCC1C(=O)c2ccccc2N(C)C1=O` (stereo not drawn): the inhibition is 17.9% (inactive).

Regarding `COc1ccccc1C(=O)NCC(=O)OCC(=O)NNC(=O)c1ccc(Br)cc1`, the inhibition is 2.31% (inactive). The figure for `CC[C@]12c3[nH]c4ccc(Cl)cc4c3CCN1C(=O)[C@@H](CC(=O)NCCN1CCOCC1)C[C@@H]2C(=O)N1CCN(C(=O)C2CC2)CC1` is 3.88% (inactive).

On to `O=C(CN1C(=O)NC(Cc2c[nH]c3ccccc23)C1=O)Nc1ccccc1C(F)(F)F` (stereo not drawn), for which the inhibition is 3.6% (inactive).

Regarding `c1coc(CNc2ncnc3ccccc23)c1`, the inhibition is 37.9% (inactive).

Regarding `O=C1COc2ccc(C(=O)COC(=O)c3ccccc3Cl)cc2N1`, the inhibition is 8.89% (inactive).

Regarding `O=C1NC[C@@H](c2ccccc2)OC(=O)[C@H](Cc2ccc(F)cc2)CC/C=C/C[C@H]1CC(=O)N(CCO)Cc1ccccc1`, the inhibition is 28.2% (inactive). With `CC(C)(C)NC(=O)CN(C(=O)c1csnn1)c1ccccc1-c1ccccc1`, the inhibition was 67.4% (active). As for `CC[C@]1(C(=O)OC)[C@H]2C(=O)N(Cc3ccccc3)C(=O)[C@H]2[C@H]2CN=C(SCc3ccccc3)N21`, the figure is 9.69% (inactive).

Consider `O=[N+]([O-])c1ncc(Br)cc1Nc1ccccc1`, for which the inhibition was 54.1% (active). As for `O=C(Cc1c(F)cccc1Cl)Nc1ccc(-n2cnnn2)cc1`, the figure is 3.25% (inactive); as for `N#Cc1nc(-c2cccc3ccccc23)oc1N`, 71.4% (active). In the case of `C=CC[C@@H](CC(=O)NCCO)C(=O)N[C@H](C)COC(=O)[C@@H](CC=C)CC(=O)OC(C)(C)C`, the inhibition is 5% (inactive).

For `COc1ccc(-c2nnc(NC(=O)CS(=O)(=O)c3ccc(Cl)cc3)o2)c(OC)c1`, the inhibition was 47.9% (active). Take `CN(C(=O)CSc1cccc[n+]1[O-])C1CCCCC1`: the inhibition is 1.33% (inactive). Consider `Cc1cc(CO)nn1-c1ccc([N+](=O)[O-])cc1`, for which the inhibition was 46.5% (inactive). For the molecule `CC(=O)c1ccc(OC(=O)N2CCOCC2)cc1`, the inhibition was 0.24% (inactive). `O=C1CCC/C=C/C[C@@H](CC(=O)N(CCO)Cc2ccccc2)C(=O)NC[C@H](c2ccccc2)O1`: the inhibition was 2.58% (inactive). As for `O=C(CN1C(=O)NC(Cc2ccccc2)(Cc2ccccc2)C1=O)NCC1CCCCC1`, the figure is 42.4% (active). Regarding `Cc1ccc(-c2noc(CSc3nnc(-c4ccccc4)n3C)n2)cc1`, the inhibition was 14.3% (inactive). Take `O=C(NCCN1C(=O)S/C(=C\c2cccnc2)C1=O)c1ccc(S(=O)(=O)N2CCCC2)cc1`: the inhibition is 41% (inactive).

Regarding `COc1ccc(/C=C/C(=O)OCC(=O)NC2CCCCCC2)cc1OC`, the inhibition is 5.65% (inactive).

On to `COc1ccccc1/C=C1\SC(=O)N(CCC(=O)N(C)C2CCS(=O)(=O)C2)C1=O` (stereo not drawn), for which the inhibition was 16.6% (inactive).

Consider `C=CC[C@@H](CC(=O)N[C@@H](CO)Cc1ccccc1)C(=O)N[C@H](COC(=O)[C@H](CC=C)CC(=O)OC(C)(C)C)Cc1ccccc1`, for which the inhibition was 3.4% (inactive). As to `COc1ccc(CCn2c(NN=C3CCCC3)nc3c2c(=O)[nH]c(=O)n3C)cc1`, the inhibition is 18.2% (inactive). Take `CNC[C@@H]1Oc2c(NS(C)(=O)=O)cccc2C(=O)N([C@@H](C)CO)C[C@H]1C`: the inhibition is -1.47% (inactive). In the case of `CCc1cccc2c(=O)c(C(=O)NCCCOC)c[nH]c12`, the inhibition is 21.4% (inactive). As for `COCCn1c(C)cc(C(=O)CSc2nc3ccccc3c(=O)n2C(C)COC)c1C` (stereo not drawn), the inhibition is 9.56% (inactive). In the case of `CC(NC(=O)COC(=O)CCC(=O)c1ccc(Cl)cc1)c1ccccc1` (stereo not drawn), the inhibition was 10.1% (inactive). For the molecule `O=C(COC(=O)c1ccc(O)cc1O)c1ccc2c(c1)OCCO2`, the inhibition is 9.27% (inactive). On to `COc1cc(OC)cc(-c2c(C#Cc3ccsc3)c3cc(-c4ccc(SC)cc4)ccc3n2C)c1`, for which the inhibition is 7.83% (inactive). As for `CC(=O)NC(Cc1c[nH]c2ccccc12)C(=O)O` (stereo not drawn), the figure is 11.3% (inactive); as for `CC(=O)N1c2ccccc2N(Cc2ccc([N+](=O)[O-])cc2)C(=O)C1(C)C`, 15.5% (inactive).

On to `CCCCC[C@@H]1C=C(C(=O)O)[C@H](c2ccc(C#N)cc2)N1S(=O)(=O)c1ccc(C)cc1`, for which the inhibition was 10.8% (inactive). `O=C(CNC(=O)c1ccccc1F)OCC(=O)c1c[nH]c2ccccc12`: the inhibition is 3.49% (inactive).

For `O=C(CSc1nc2ccccc2c(=O)n1Cc1ccc(F)cc1)NCC1CCCO1` (stereo not drawn), the inhibition was 4.49% (inactive). As for `O=C(OCC(=O)N1CCN(C(=O)c2ccco2)CC1)c1c(Cl)cccc1Cl`, the figure is 9.98% (inactive). Regarding `CCC(CO)Oc1cc(NCc2ccccc2)c2ncn(C3CCCC3)c2c1` (stereo not drawn), the inhibition is 12.8% (inactive). As for `Cc1ccc(C(=O)Nc2ccc3c(c2)OCCO3)cc1S(=O)(=O)N1CCOCC1`, the figure is 1.11% (inactive); as for `O=C(Cn1c[n+](CC(=O)c2ccc([N+](=O)[O-])cc2)cn1)c1ccc([N+](=O)[O-])cc1`, 41% (active) and 49.5% (inactive); as for `Cc1ccc(NC(=O)CN(C)CC(=O)Nc2cccc(F)c2)cc1[N+](=O)[O-]`, 30% (inactive). Regarding `COc1ccc(C(=O)COC(=O)CN2C(=O)C3CC=CCC3C2=O)c(OC)c1` (stereo not drawn), the inhibition is 0.55% (inactive). For `CC(C)=CCN1CCN(Cc2cc3ccccc3[nH]2)CC1CCO` (stereo not drawn), the inhibition was 7.38% (inactive). Consider `CC[C@]1(C(=O)OC)[C@H]2C(=O)N(Cc3ccccc3)C(=O)[C@H]2[C@H]2CN=C(SCc3ccc(C#N)cc3)N21`, for which the inhibition was 4.34% (inactive). The figure for `CC(NC(=O)c1ccccc1C(=O)O)c1ccc(-n2ccnc2)cc1` (stereo not drawn) is 14.7% (inactive); for `Fc1ccccc1-c1cc2cc3c(cc2cn1)OCO3` it is 66% (active); for `Cc1cccc(-n2ncc3c(=O)[nH]c(SCC(=O)Nc4cc(C)on4)nc32)c1` it is 10.5% (inactive). On to `C=CCC[C@H](Cc1ccc(F)cc1)C(=O)OC[C@@H](Cc1c[nH]c2ccccc12)NC(=O)[C@H](CC=C)CC(=O)N[C@H](CO)Cc1ccccc1`, for which the inhibition is 3.33% (inactive). Consider `O=C(c1ccco1)N1CCN(C(=O)C2CCCN(S(=O)(=O)c3cccc4nsnc34)C2)CC1` (stereo not drawn), for which the inhibition is 59.8% (active). Regarding `COc1ccc(NC(=O)CS(=O)(=O)c2ccccc2)cc1`, the inhibition is -4.46% (inactive). The figure for `COc1cc(C)ccc1OCC(=O)OCC(=O)c1ccc[nH]1` is 11.8% (inactive). With `COc1ccc(C(=O)NCC(=O)N/N=C/c2ccc([N+](=O)[O-])o2)cc1OC`, the inhibition is 40% (inactive). The figure for `CC(C)OCCCNC(=O)c1cc(Sc2ccc(F)cc2)nc2ccccc12` is 23.4% (inactive); for `Cc1ccc(-c2c[n+](=O)c3c(n2[O-])CCC3)cc1` it is 17.4% (inactive). The figure for `CC(C)C(NC(=O)c1c(F)cccc1F)C(=O)NNC(=O)c1ccccc1` (stereo not drawn) is 2.8% (inactive). Regarding `O=C1c2ccccc2C(=O)N1c1cccc2ccccc12`, the inhibition was 17% (inactive). For `COc1ccc(S(=O)(=O)Nc2ccccc2C(=O)N2CCCC2)cc1C`, the inhibition was 15.3% (inactive). Turning to `CCN(CC(=O)NCc1ccc(F)cc1)S(=O)(=O)c1ccc(Cl)s1`, the inhibition is 6.16% (inactive). For the molecule `CCOC(=O)[C@H]1[C@H]2COc3ccccc3[C@@H]2N2C(=O)CN(Cc3ccccc3)C(=O)[C@@]12C`, the inhibition was 11.5% (inactive). `CC(=NNC(=O)c1ccc2nc[nH]c2c1)c1ccc(Br)cc1`: the inhibition was 4.88% (inactive). For the molecule `Cc1ccc2c(c1)c1ncn(Cc3ccc(F)cc3)c(=O)c1n2C`, the inhibition was 8.56% (inactive). On to `CCCN=C1N(C)C[C@@H]2[C@@H]3C(=O)N(Cc4ccccc4)C(=O)[C@@H]3[C@](C)(C(=O)OC)N12`, for which the inhibition is 3.52% (inactive).

On to `CCOCc1c(C(=O)N2CCN(Cc3ccc(Br)s3)CC2)oc2ccccc12`, for which the inhibition was 5.32% (inactive). With `O=C(Nc1nnc(-c2ccccc2)o1)c1cc(-c2cccs2)nc2ccccc12`, the inhibition was 88.8% (active). As for `O=C(CCN1C(=O)c2ccccc2C1=O)Nc1ccncc1`, the inhibition is 21.2% (inactive). The figure for `COc1ccc(NC(=O)CN2C(=O)CSc3ccc(S(=O)(=O)N4CCC(C)CC4)cc32)cc1` is 3.75% (inactive); for `CC(NC(=O)c1cccc2ccccc12)c1ccc2c(c1)CCCC2` (stereo not drawn) it is 79% (active). `Cc1cccc(C)c1NC(=O)CCS(=O)(=O)c1cccc2nsnc12`: the inhibition was 70.3% (active). Regarding `Oc1c(Cl)cc(Cl)c(Cl)c1Cc1c(O)c(Cl)cc(Cl)c1Cl`, the inhibition was 60.5% (active). With `CCn1c(O)c(N=NC2=NC(=O)CS2)c2cc(C)ccc21`, the inhibition was 101% (active). The figure for `N#CCCN(C(=O)COC(=O)c1ccc(S(=O)(=O)N2CCCCCC2)cc1)c1ccccc1` is 16.8% (inactive).

As for `O=C(NCc1ccco1)C1CCCN(S(=O)(=O)c2ccccc2)C1` (stereo not drawn), the inhibition is 22.4% (inactive).

As for `Cc1oc2c(c1C(=O)N1CCOCC1)C(=O)c1ccccc1C2=O`, the inhibition is 90.1% (active). For the molecule `CN(c1ccccc1)S(=O)(=O)c1cccc(NC(=O)Cc2c(F)cccc2Cl)c1`, the inhibition was 26.3% (inactive).
